Pf growth 48h – P. falciparum growth inhibition at 48 hours (one generation). 310,000 compounds, 5.9% hits. P. falciparum luciferase growth in erythrocytes, 48 h. Potency, µM (series often up to 28.7 µM), inactives show at the top dose activity change, negative = inhibition, most hits filed as inhibitors; further: potency means the concentration at half of the fitted maximal effect; on the % scale 0 is the no-effect control and ±100 the full control effect
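Luminescence readout; reporter = integrated firefly luciferase in P. falciparum. RBC culture at 2% hematocrit, 0.1% parasitemia final, 37 C/5% CO2; decreased signal taken as growth inhibition.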
Pf growth 96h – P. falciparum growth inhibition at 96 hour, primary screen for plastid delayed-death inhibitors; 320,000 compounds, 6.9% hits; Potency, µM (titrated, usually from 28.7 µM), inactives show top-dose activity change, negative = inhibition, hits mostly inhibitors; P. falciparum luciferase reporter growth, 96 h; further: potency means the concentration at half of the fitted maximal effect; on the % scale 0 is the no-effect control and ±100 the full control effect
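P. falciparum expressing integrated firefly luciferase, in erythrocytes at 2% hematocrit, 0.05% parasitemia, incubated with compounds 96 h at 37 C, 5% CO2. Growth inhibition read as loss of luminescence; two-generation exposure targets delayed-death apicoplast inhibitors.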
Cycloheximide cs – counter-screen for Shiga toxin inhibitors: cycloheximide protein synthesis inhibition; 300,000 compounds, 12% hits; cell reporter, cycloheximide protein synthesis inhibition counterscreen; max response, %; in the data active means max response mostly above about 13%, no sharp cut-off; inactive means mostly below about 14%; further: read at 38.3 µM for the half of the compounds with a filed dose; 0% is about no effect
Sm TGR inh – S. mansoni TGR enzyme inhibition; 360,000 compounds, 3% hits; Potency, µM (highest dose often 114 µM), for inactives: at the top dose activity change, negative = inhibition, most hits filed as inhibitors; purified TGR, DTNB reduction, TNB absorbance 405 nm; Q962Y6; AID 485364; further: potency means the concentration at half of the fitted maximal effect; on the % scale 0 is the no-effect control and ±100 the full control effect; nearly all actives have a fitted effect of over 60% in size
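TGR 20 nM + NADPH 100 uM (dispensed conc.), cpd preinc 15 min RT; start with NADPH (500 uM addition) then DTNB (15 mM addition). Kinetic TNB absorbance, 405 nm filter. Four-parameter Hill fit across titration.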
NS1 inh – inhibitors of influenza NS1 protein function. AID 2326. 270,000 compounds, 0.4% hits. Potency, µM (titrated, usually from 46.1 µM), inactives show at the top dose activity, positive = more growth; calls by dose curve; further: potency means the concentration at half of the fitted maximal effect; actives are rising curves; nearly all actives have a fitted effect of over 50% in size
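Growth recovery, yeast-based: influenza A NS1 expressed in S. cerevisiae causes slow growth, and suppressors are detected by OD600. The parent strain without NS1 is used as positive control.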
Shiga inhibitor – Shiga toxin inhibition | Vero cells, Shiga toxin protein synthesis inhibition reporter | inhibition, % at 38.7 µM | 290,000 compounds, 9.2% hits | AID 2315; in the data active means inhibition mostly above about 28%, no sharp cut-off; inactive means mostly below about 43%; further: 0% is about no effect
Active calls of the source: *; u = inconclusive; x = no result given; [ ] = remark or other dose. In the library only some 21% were active in any assay of this set; here they are far more common. Unless noted, the call rests on the fitted dose curve; in most records, active means well fitted curve in the direction sought with a large enough effect; inconclusive means small, poorly fitted or top-dose-only effect, or another doubt; inactive means no such curve, though single readings can be large; an effect the other way counts as inactive or inconclusive.

SMILES	Pf growth 48h	Pf growth 96h	Cycloheximide cs	Sm TGR inh	NS1 inh	Shiga inhibitor
Cc1ccc(N2C(=O)c3ccc(N)cc3C2=O)cc1	203.1%	-16.8%	29.8*	7.9%	-11.2%	66.7*
COc1cc(/C=N/Nc2ccnc(=O)[nH]2)ccc1O	-26.8%[0.00184 µM]	u	32.1*	1.0%	4.1%	66.7
CCOc1ccccc1CN1CCN(Cc2ccc3cccc(OC)c3n2)CC1CCO (stereo not drawn)	0.0%	u	-1.0	25.1µM*	22.2%	-12.4
Cc1ccccc1C(=O)c1cccn1CC(=O)NC1CCCC(C)C1C (stereo not drawn)	-19.3%	57.0%	-2.3	-1.1%	-26.9%	-11.6
Nc1nonc1-c1nc2ccccc2n1CC(=O)Nc1ccccc1	9.3%	37.8%	-2.3	-1.5%	u	-0.9
C/C(=N\NC(=S)NC(C)C)c1cccc([N+](=O)[O-])c1	-16.3%	u	-1.3	u	4.7%	-0.7
Cc1cccc(-c2cc3nc(C)cc(N4CC(C)CC(C)C4)n3n2)c1 (stereo not drawn)	20.6%	17.3%	5.5	-20.0%	18.4%	5.7
COc1ccc(CCN2CCC[C@H](CN3CCc4cc(OC)c(OC)cc4CC3=O)C2)cc1OC	x	x	-4.0	x	x	-7.3
CCc1nnc(NC(=O)CSc2nc(-c3ccccc3)cc(-c3ccc(OC)cc3)c2C#N)s1	1.1%	u	0.7	-8.9%	16.8%	-5.5
CC(Oc1ccccc1)c1nnc(SCC(=O)NC2CC2)n1C (stereo not drawn)	33.2%	19.9%	3.8	0.2%	11.7%	14.1
COc1cc(OC)c(NC(=O)C(=O)CC(=O)c2ccc(C)cc2C)cc1Cl	u	3.29µM*	-8.5	-5.6%	x	-10.5
O=C(NC1CCCc2ccccc21)c1ccccn1 (stereo not drawn)	4.3%	9.0%	-1.2	-11.7%	-19.3%	8.2
COc1ccc(C)cc1S(=O)(=O)Nc1cccnc1	24.3%	6.57µM*	1.6	0.8%	2.1%	9.0
CC(=O)N1CCc2c(sc(NC(=O)CCS(=O)(=O)c3ccccc3)c2C(N)=O)C1	u	-27.1%	5.3	-1.7%	1.7%	-3.4
CCc1c(C)nc(SCC(=O)N2CCCCC2CC)[nH]c1=O (stereo not drawn)	2.08µM*	-2.8%	3.1	-5.2%	-4.3%	-7.7
CCNC(=O)C1CCN(c2nc3ccccc3nc2C(F)(F)F)CC1	x	x	x	10.9%	x	x
COc1ccc2cc(CN(Cc3cccnc3)S(=O)(=O)c3ccccc3)c(=O)[nH]c2c1	10.4µM*	x	-2.5	-7.2%	-10.0%	-12.5
CC(c1cccs1)N(C)Cc1nc(CCc2ccccc2)no1 (stereo not drawn)	85.8%	u	16.7	6.6%	2.7%	37.0*
COc1ccc(C(CNC(=O)c2ccc(Cl)c(S(=O)(=O)N3CCCC3)c2)N2CCCC2)cc1 (stereo not drawn)	13.1µM*	7.38µM*	x	-7.6%	x	x
CCOC(=O)C1CCCN(C(=O)c2c(C)nn(-c3ccc(F)cc3)c2-n2cccc2)C1 (stereo not drawn)	x	x	x	0.3%	x	x
COc1cccc(C2Cc3ccccc3C(=O)O2)c1 (stereo not drawn)	36.8%	25.3%	21.3	0.4%	-0.5%	27.3
C/C(CC1CC(COCC(C)C)OC1=O)=N\Nc1nc(-c2ccccc2)cs1 (stereo not drawn)	u	u	8.4	56.2µM*	3.8%	18.9
Cc1occc1C(=O)Nc1cc(C(C)(C)C)on1	49.8%	x	29.3*	-11.1%	5.3%	70.0*
Cc1ccc(SCCNC(=O)c2ccc(C)c([N+](=O)[O-])c2)cc1	-17.4%	-20.8%	-3.6	18.2%	-40.6%	5.6
Nc1nc(CN2CCC(Cc3ccccc3)CC2)nc(Nc2ccccc2)n1	x	7.38µM*	-2.1	6.3%	10.7%	4.7
SMILES	Pf growth 48h	Pf growth 96h	Cycloheximide cs	Sm TGR inh	NS1 inh	Shiga inhibitor
Cc1cccc(N(Cc2cc3ccc(C)cc3[nH]c2=O)C(=O)c2ccco2)c1	u	10.4µM*	-1.2	4.47µM*	2.9%	-2.3
Cc1cc(C(=O)NNC(=O)COc2ccccc2Cl)n[nH]1	25.9%	u	-2.6	-2.5%	-6.8%	-3.0
COC(CNC(=O)c1cccnc1)OC	2.4%	39.6%	-3.2	-0.7%	2.7%	-6.5
COc1cc2cc(CN(C(=O)NC3CCCCC3)C3CCCC3)c(=O)[nH]c2cc1OC	11.7µM*	u	1.8	1.2%	-21.3%	-13.4
COc1ccc(C(=O)O)cc1S(=O)(=O)Nc1ccc(Oc2ccccc2)cc1	u	-19.3%	x	-20.2%	x	x
CCc1ccc(C(=O)COC(=O)C(Cc2c[nH]c3ccccc23)NC(=O)c2ccc(Br)cc2)cc1 (stereo not drawn)	x	x	x	-3.2%	x	x
CN(C)c1ccc(/C=N/NC(=O)c2ccc3nc[nH]c3c2)cc1	24.9%	31.8%	15.8*	18.3%	-6.2%	22.0*
Cc1cc(NC(=O)CSc2cn(CCNC(=O)c3ccc(Cl)cc3)c3ccccc23)no1	-14.7%	-60.5%	37.6*	9.6%	u	12.7
Cc1nc2c(C)cccc2cc1C(=O)N/N=C/c1ccc(N(C)C)cc1	9.4%	x	-0.9	27.7%	-12.9%	-14.9
COc1ccc(NC(=O)c2nn(C)c(C(=O)Nc3ccc(OC)cc3)c2[N+](=O)[O-])cc1	6.9%	u	-3.8	6.7%	11.2%	x
O=C(CSc1nnc(-c2cccnc2)n1Cc1ccco1)c1ccc(Br)cc1	u	11.9%	-2.6	u	-31.6%	18.5
COc1cccc(Nc2ncnc3sc(C)cc23)c1	u	-6.4%	41.3*	-8.7%	-22.7%	74.6*
COc1ccc(C(=O)NCC(c2ccc(Cl)cc2)N2CCCCC2)cc1 (stereo not drawn)	x	x	x	-3.3%	x	x
CC(=O)c1ccccc1OCCCN1CCCCC1	u	53.2%	17.1	31.6µM*	-1.7%	12.4
CC1CCCC(NC(=O)Nc2cccs2)C1C (stereo not drawn)	1.0%	-62.4%	6.6	-27.8%	2.3%	37.8
O=c1oc2c(CN3CCOCC3)c(O)ccc2cc1-c1ccc(Cl)cc1	x	x	x	-4.5%	x	x
O=C(Nc1c(F)cc(F)cc1Br)c1cc(-c2ccc(O)cc2)on1	x	-24.7%	30.7*	-4.0%	-255.7%	22.9
CC1=C(C(=O)Nc2ccc([N+](=O)[O-])cc2)C(c2cccc(C(F)(F)F)c2)NC(=S)N1c1ccccc1 (stereo not drawn)	13.1µM*	x	0.9	-12.8%	27.4%	-14.1
O=C(Nc1cccc(S(=O)(=O)NC2=NCCC2)c1)c1cc(=O)[nH]c2ccccc12	19.7%	u	x	-4.9%	x	x
Cc1ccc(C2C=C(c3ccc(Cl)cc3)Nc3nc(NC(=O)c4ccco4)nn32)cc1 (stereo not drawn)	x	x	x	12.6µM*	x	x
Cc1ccc(S(=O)(=O)N2CCN(C(=O)C3CCCC3)CC2)cc1C	-3.3%	-3.6%	-1.1	0.2%	-4.7%	-3.3
Cc1cccc(CNS(=O)(=O)c2ccc3[nH]c(=O)ccc3c2)c1	x	x	x	3.7%	x	x

Compound activity: PubChem BioAssay, National Center for Advancing Translational Sciences (NCATS)
